# Source: PubChem
# Bcl-2 Bim block – inhibitors of Bim-Bcl-2 interaction, human; AID 950; inhibition, % at 10 µM; Bead-based flow cytometry, Bim peptide-Bcl-2 binding; 190,000 compounds, 0.06% hits; P10415; in the data active = inhibition above about 40%
# Target sequence (P10415 whole entry, looked up): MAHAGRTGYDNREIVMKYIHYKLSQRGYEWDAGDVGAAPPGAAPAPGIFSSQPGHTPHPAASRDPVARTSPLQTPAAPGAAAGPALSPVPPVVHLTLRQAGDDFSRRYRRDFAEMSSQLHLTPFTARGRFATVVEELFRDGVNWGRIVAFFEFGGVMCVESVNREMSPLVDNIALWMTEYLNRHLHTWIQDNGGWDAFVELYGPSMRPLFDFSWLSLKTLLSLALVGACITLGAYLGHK
# Bcl-XL Bim block – inhibitors of Bim-Bcl-XL interaction, human; Bim peptide-Bcl-XL binding, bead flow cytometry, fluorescence; inhibition, % at 10 µM; AID 1007; 190,000 compounds, 0.04% hits; Q07817
# Bcl-W Bim block – inhibitors of Bim-Bcl-W interaction, human; bead-based flow cytometry, Bim peptide-Bcl-W binding; inhibition, % at 10 µM; 190,000 compounds, 0.02% hits;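 also: higher means less fluorescent Bim peptide bound to Bcl-W beads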
# Target sequence (Q92843 whole entry, looked up): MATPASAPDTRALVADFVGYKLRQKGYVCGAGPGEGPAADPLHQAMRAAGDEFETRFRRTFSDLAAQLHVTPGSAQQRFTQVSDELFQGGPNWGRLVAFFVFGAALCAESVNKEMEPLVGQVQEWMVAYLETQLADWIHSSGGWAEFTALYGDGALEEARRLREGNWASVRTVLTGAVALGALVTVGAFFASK
# PKD1 inh – blocks activity of human protein kinase D1 | PKD1 kinase fluorescence polarization assay | inhibition, % (no concentration beside the values) | 200,000 compounds, 0.056% hits; in the data active = inhibition above about 50%
# Bfl-1 Bim block – human Bim-Bfl-1 interaction inhibition; Bead-based flow cytometry, Bim-Bfl-1 binding inhibition; inhibition, % at 10 µM; 190,000 compounds, 0.12% hits; AID 1008
# Bim-Bcl-B – inhibitors of Bim-Bcl-B interaction, human. bead-based flow cytometry, Bim peptide-Bcl-B binding. inhibition, % at 10 µM. 190,000 compounds, 0.073% hits. AID 951
# PKD FP artifact – FP interference, PKD inhibitor counter-screen; shares compounds with PKD1 inh; PKD1 FP assay interference counter-screen, fluorescence polarization; inhibition, % at 10 µM; 85 tested, under 10 active; call rule not given here
# Numbers stand for hits; . = inactive; / = no result given. Shown are actives, neighbours in structure and some others; about 0.24% of the full set was active somewhere. Rule as the data show it, unless noted: active = inhibition above about 40%.
SMILES,Bcl-2 Bim block,Bcl-XL Bim block,Bcl-W Bim block,PKD1 inh,Bfl-1 Bim block,Bim-Bcl-B,others
Cc1ccc(C(C(=O)NC2CCCC2)N(Cc2ccco2)C(=O)CCC(=O)Nc2cc(C)on2)cc1 (centres undefined),.,.,.,.,.,.,
O=C(NCCc1cccc(Cl)c1)c1cc([N+](=O)[O-])ccc1Cl,.,.,.,.,.,.,
COc1ccc(CCN(CC(=O)NC2CCCC2)C(=O)Cn2nnc(-c3ccc(C)o3)n2)cc1OC,.,.,.,.,.,.,
COc1ccc(N2C(=O)/C(=C/c3cccs3)NC2=S)cc1,.,.,.,.,45.0,.,
CCCCn1c(=O)[nH]c2nc3cc(N)ccc3nc2c1=O,.,.,.,60,.,.,PKD FP artifact=.
NC(=O)C1CCCN(C(=S)Nc2cccc3ccccc23)C1 (centres undefined),.,.,.,.,.,.,
CC[n+]1c(/C=C/C=C/N(C(C)=O)c2ccccc2)sc2ccccc21,/,/,43.0,.,.,.,
Cc1c(N/N=C(\C#N)C(=O)c2ccc(Cl)cc2)c(=O)n(-c2ccccc2)n1C,.,.,.,62,.,.,PKD FP artifact=.
CC1CCCC(C)N1C(=O)Cn1cc(/C=C2/C(=O)Nc3ccccc32)c2ccccc21 (centres undefined),.,.,.,51,.,.,PKD FP artifact=.
CC(=O)Nc1ccc2c(c1)c1ccccc1n2C(C)=O,.,.,.,59,.,.,PKD FP artifact=.
CNC(=S)N(Cc1cccs1)Cc1cc2ccc(OC)cc2[nH]c1=O,.,.,.,.,47,.,
CCOC(=O)N1CCN(c2cc(NCCC(=O)O)c3c4c(onc24)-c2ccccc2C3=O)CC1,.,40,.,56,43,.,PKD FP artifact=.
CC(=O)c1cccc(S(=O)(=O)NCCC(=O)O)c1,.,.,.,.,.,.,
CCOc1cc(/C=C2/N=C(C)C(C(=O)OC)=C2O)ccc1O,59,.,59,.,58,44,
Cc1ccc2[nH]c(=O)c(COC(=O)c3cccs3)cc2c1,.,.,.,.,.,.,
COc1ccc(C2C(C(=O)c3cccs3)=C(O)C(=O)N2c2nncs2)cc1 (centres undefined),.,.,.,67,.,.,PKD FP artifact=.
COc1ccc(NC(=O)COC(=O)C2CCC(C(C)(C)C)CC2)c([N+](=O)[O-])c1 (centres undefined),.,.,.,.,.,.,
Cc1cc(N)ccc1N1CCCC1,66,64,75,.,73,87,
O=C1C2C3C=CC(C3)C2C(=O)N1c1cccc2cccnc12 (centres undefined),.,.,.,.,.,.,
CN(C)c1ccc(/C=C2/SC(=O)N(CCN=C3NS(=O)(=O)c4ccccc43)C2=O)cc1,91,50,71,.,48,92,
NC(=NCCc1c[nH]c2ccccc12)NS(=O)(=O)c1cc(F)ccc1F,.,.,.,52,.,.,PKD FP artifact=.
O=C(CNC(=O)c1cccs1)NCC(=O)OCc1ccccc1Br,.,.,.,.,.,.,
CC(=O)N1CCN(C(=O)c2ccc(-n3c(C)ccc3C)cc2)CC1,.,.,.,.,.,41.0,
COc1ccc2oc(-c3ccccc3)c(C(=O)N3CCOCC3)c2c1,80,.,.,.,60,81,
Cc1ccc(C(=O)NCC(=O)N/N=C/c2cccs2)cc1C,.,.,.,.,.,.,
SMILES,Bcl-2 Bim block,Bcl-XL Bim block,Bcl-W Bim block,PKD1 inh,Bfl-1 Bim block,Bim-Bcl-B,others
O=C(Nc1ccc(CN2CCOCC2)cc1)c1ccc(-c2ccc(Cl)cc2Cl)o1,.,.,.,.,.,.,
O=C(COc1ncnc2ccc(Br)cc12)Nc1ccc(N2CCOCC2)cc1,.,.,.,.,.,.,
Cc1c(N=NC2=C(O)CC(C)(C)CC2=O)c(=O)n(-c2ccccc2)n1C,.,.,.,.,.,.,
CCn1cc(C(=O)NCCCN2CCC(C)CC2)c2cc(OC)c(OC)cc2c1=O,.,.,.,.,.,.,
O=C(Oc1ccc(-c2cnc3ccccc3n2)cc1)c1cc([N+](=O)[O-])ccc1Cl,.,.,.,.,.,.,
Cc1cccc(OCCNc2cc(N3CCN(CCO)CC3)ccc2[N+](=O)[O-])c1,.,.,.,.,.,.,
Nc1ccc2c(c1)C(=O)C(=O)c1ccccc1-2,.,.,.,.,.,.,
COc1ccc2nc3sc(C(=O)N4CCN(C)CC4)cc3cc2c1,.,.,.,.,.,.,
Cc1cc(N=CC2=C(O)CC(C)(C)CC2=O)no1,.,.,.,60,.,.,PKD FP artifact=.
CNc1ccc(Br)cc(C(=O)/C=C/c2ccc(OC)cc2OC)c1=O,.,.,.,.,41,.,
CS(=O)(=O)N(CC(=O)NC1CCCC1)C1CCCCC1,.,.,.,.,.,.,
CC(C)NC(=S)N/N=C1\CCCCC1C1CCCCC1 (centres undefined),.,.,.,.,.,.,
CC(C)N(CCO)C(=O)CCc1nnc(Cc2cccc(C(F)(F)F)c2)o1,.,.,.,.,.,.,
O=C(O)CCc1nn2c3ccccc3nc2n(Cc2ccccc2)c1=O,.,.,.,.,.,.,
N#Cc1c(Cl)nsc1NC(=O)c1ccccc1,.,.,.,.,.,.,
Nc1nc2c(s1)CCc1c-2cnn1-c1ccccc1,.,.,.,.,41,.,
O=C(NCCCN1CCN(CCCNC(=O)c2cc([N+](=O)[O-])ccc2Cl)CC1)c1cc([N+](=O)[O-])ccc1Cl,.,.,.,.,.,78.0,
CCN(CC)C(=O)C1CCCN(c2ncnc3c2cnn3-c2cccc(C)c2)C1 (centres undefined),.,.,.,.,.,.,
COc1ccc2nc3sc(C(=O)NCCCN4CCc5ccccc5C4)cc3cc2c1,.,.,.,56,.,.,PKD FP artifact=.
Cc1ccc(O)c(NC2=C(Cl)C(=O)N(Cc3ccccc3)C2=O)c1,.,.,51.0,.,58.0,.,
CCOc1ccc(NC2=C(Cl)C(=O)N(Cc3ccccc3)C2=O)cc1,.,.,.,.,.,.,
O=C(O)CC/C(=C\c1cc([N+](=O)[O-])ccc1Cl)c1nc2ccccc2s1,.,40,.,.,.,.,
O=C(Nc1ccc(CN2CCOCC2)cc1)c1ccc(-c2cccc(Cl)c2)o1,.,.,.,86,.,.,PKD FP artifact=.
O=C(COC(=O)c1cc(-c2cccs2)nn1-c1ccccc1)Nc1ccc(Cl)c([N+](=O)[O-])c1,.,.,.,.,.,.,
Cc1nn(-c2ccccn2)c2c1C(=O)C(Br)CC2 (centres undefined),.,.,.,.,59,.,
COc1cc(/C=C2\CC/C(=C\c3cc(OC)c(O)c(OC)c3)C2=O)cc(OC)c1O,.,.,43.0,.,50.0,.,
COCC(C)n1c(C)cc(C(=O)COC(=O)c2nc3nc(C)cc(C)n3n2)c1C (centres undefined),.,.,.,98,.,.,PKD FP artifact=.
Cn1cc(CC(=O)NCCCN2CCCC2=O)c2ccccc21,.,.,.,.,.,.,
COc1ccc(Cl)cc1-n1c(C)cc(C(=O)O)c1C,.,.,.,.,.,.,
NC(=NCCc1ccccc1)NS(=O)(=O)c1ccc(F)cc1,.,.,.,.,.,.,
